# Experimental data as given in PubChem BioAssay AID1159580 (chemical genetic matrix, 2015).
# Values joined by “and” are separate entries in the source; they are usually repeats but may differ in a detail not shown here. Equal values may be shown once. In all, about 5,500 compounds went through this assay and about 2,000 (36%) were called active. About 18% were inconclusive and are not listed. Some of the results follow. Unmarked numbers belong to inactive results. Rule as the data show it: active = normalized growth mostly below about 0.91 (no sharp cut-off); inconclusive = no clear call, values can overlap the other calls; inactive = mostly above about 0.92.
# Test: chemical genetic growth profiling, strain panel (AID 1159580);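 also: tested at 20 µM; growth read once vehicle control cultures reached saturation at 30 °C; 1 = growth at the plate median or of vehicle wells; lower values mean less growth of the strain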
# Details: S. cerevisiae deletion strains, growth OD
structure (smiles),measurement,setting,value
O=C1c2ccccc2C(=O)c2c1ccc(O)c2O,normalized growth,"locus YAL021C, strain ccr4, stronger effect = lower value",0.213 (active)
same,normalized growth,"locus YAL026C, strain drs2, stronger effect = lower value",0.273 (active)
same,normalized growth,"locus YAL030W, strain snc1, stronger effect = lower value",0.578 (active)
same,normalized growth,"locus YBL061C, strain skt5, stronger effect = lower value",0.44 (active)
same,normalized growth,"locus YBR009C, strain hhf1, stronger effect = lower value",0.532 (active)
same,normalized growth,"locus YBR021W, strain FUR4, stronger effect = lower value",0.671 (active)
same,normalized growth,"locus YBR023C, strain chs3, stronger effect = lower value",0.38 (active)
same,normalized growth,"locus YBR171W, strain sec66, stronger effect = lower value",0.681 (active)
same,normalized growth,"locus YBR229C, strain ROT2, stronger effect = lower value",0.399 (active)
same,normalized growth,"locus YBR231C, strain swc5, stronger effect = lower value",0.3 (active)
same,normalized growth,"locus YBR279W, strain paf1, stronger effect = lower value",0.512 (active)
same,normalized growth,"locus YCL011C, strain gbp2, stronger effect = lower value",0.501 (active)
same,normalized growth,"locus YCL016C, strain dcc1, stronger effect = lower value",0.564 (active)
same,normalized growth,"locus YCL029C, strain bik1, stronger effect = lower value",0.342 (active)
same,normalized growth,"locus YCL061C, strain MRC1, stronger effect = lower value",0.608 (active)
same,normalized growth,"locus YCL069W, strain vba3, stronger effect = lower value",0.52 (active)
same,normalized growth,"locus YCR088W, strain abp1, stronger effect = lower value",0.679 (active)
same,normalized growth,"locus YDL005C, strain med2, stronger effect = lower value",0.663 (active)
same,normalized growth,"locus YDL035C, strain GPR1, stronger effect = lower value",0.231 (active)
same,normalized growth,"locus YDL040C, strain nat1, stronger effect = lower value",0.703 (active)
same,normalized growth,"locus YDL074C, strain BRE1, stronger effect = lower value",0.178 (active)
same,normalized growth,"locus YDL101C, strain DUN1, stronger effect = lower value",0.235 (active)
same,normalized growth,"locus YDL185W, strain tfp1, stronger effect = lower value",0.816 (active)
same,normalized growth,"locus YDL192W, strain arf1, stronger effect = lower value",0.301 (active)
same,normalized growth,"locus YDR001C, strain nth1, stronger effect = lower value",0.722 (active)
same,normalized growth,"locus YDR069C, strain doa4, stronger effect = lower value",0.401 (active)
same,normalized growth,"locus YDR101C, strain arx1, stronger effect = lower value",0.549 (active)
same,normalized growth,"locus YDR137W, strain rgp1, stronger effect = lower value",0.261 (active)
same,normalized growth,"locus YDR159W, strain sac3, stronger effect = lower value",0.722 (active)
same,normalized growth,"locus YDR162C, strain NBP2, stronger effect = lower value",0.0628 (active)
same,normalized growth,"locus YDR195W, strain ref2",0.892
same,normalized growth,"locus YDR297W, strain sur2, stronger effect = lower value",0.559 (active)
same,normalized growth,"locus YDR318W, strain mcm21, stronger effect = lower value",0.34 (active)
same,normalized growth,"locus YDR334W, strain swr1, stronger effect = lower value",0.298 (active)
same,normalized growth,"locus YDR335W, strain msn5, stronger effect = lower value",0.56 (active)
same,normalized growth,"locus YDR388W, stronger effect = lower value",0.149 (active)
same,normalized growth,"locus YDR392W, strain spt3, stronger effect = lower value",0.321 (active)
same,normalized growth,"locus YDR502C, strain sam2, stronger effect = lower value",0.391 (active)
same,normalized growth,"locus YEL003W, strain gim4, stronger effect = lower value",0.504 (active)
same,normalized growth,"locus YEL037C, strain rad23, stronger effect = lower value",0.552 (active)
same,normalized growth,"locus YEL061C, strain CIN8 (second series), stronger effect = lower value",0.694 (active)
same,normalized growth,"locus YEL061C, strain CIN8, stronger effect = lower value",0.39 (active)
same,normalized growth,"locus YER015W, strain faa2, stronger effect = lower value",0.39 (active)
same,normalized growth,"locus YER016W, strain bim1, stronger effect = lower value",0.675 (active)
same,normalized growth,"locus YER110C, stronger effect = lower value",0.412 (active)
same,normalized growth,"locus YER111C, strain swi4, stronger effect = lower value",0.566 (active)
same,normalized growth,"locus YER155C, strain BEM2 (second series), stronger effect = lower value",0.441 (active)
same,normalized growth,"locus YER155C, strain BEM2, stronger effect = lower value",0.276 (active)
same,normalized growth,"locus YER167W, strain BCK2, stronger effect = lower value",0.245 (active)
same,normalized growth,"locus YFR010W, strain ubp6, stronger effect = lower value",0.557 (active)
same,normalized growth,"locus YGL078C, strain dbp3, stronger effect = lower value",0.872 (active)
same,normalized growth,"locus YGL086W, strain mad1, stronger effect = lower value",0.291 (active)
same,normalized growth,"locus YGL167C, strain pmr1, stronger effect = lower value",0.554 (active)
same,normalized growth,"locus YGL173C, strain kem1, stronger effect = lower value",0.248 (active)
same,normalized growth,"locus YGL227W, strain vid30, stronger effect = lower value",0.777 (active)
same,normalized growth,"locus YGL240W, strain doc1, stronger effect = lower value",0.442 (active)
same,normalized growth,"locus YGL248W, strain PDE1, stronger effect = lower value",0.21 (active)
same,normalized growth,"locus YGL253W, strain hxk2, stronger effect = lower value",0.295 (active)
same,normalized growth,"locus YGR078C, strain PAC10, stronger effect = lower value",0.182 (active)
same,normalized growth,"locus YGR135W, strain pre9, stronger effect = lower value",0.394 (active)
same,normalized growth,"locus YGR252W, strain gcn5, stronger effect = lower value",0.456 (active)
same,normalized growth,"locus YHR013C, strain ard1, stronger effect = lower value",0.427 (active)
same,normalized growth,"locus YHR027C, strain rpn1, stronger effect = lower value",0.349 (active)
same,normalized growth,"locus YHR030C, strain SLT2, stronger effect = lower value",0.613 (active)
same,normalized growth,"locus YHR079C, strain IRE1 (second series), stronger effect = lower value",0.434 (active)
same,normalized growth,"locus YHR079C, strain IRE1, stronger effect = lower value",0.67 (active)
same,normalized growth,"locus YHR094C, strain hxt1, stronger effect = lower value",0.417 (active)
same,normalized growth,"locus YHR129C, strain ARP1, stronger effect = lower value",0.216 (active)
same,normalized growth,"locus YHR142W, strain chs7, stronger effect = lower value",0.339 (active)
same,normalized growth,"locus YHR200W, strain rpn10, stronger effect = lower value",0.488 (active)
same,normalized growth,"locus YIL066C, strain RNR3, stronger effect = lower value",0.174 (active)
same,normalized growth,"locus YIL073C, strain SPO22, stronger effect = lower value",0.221 (active)
same,normalized growth,"locus YIL125W, strain kgd1, stronger effect = lower value",0.864 (active)
same,normalized growth,"locus YIR030C, strain dcg1, stronger effect = lower value",0.466 (active)
same,normalized growth,"locus YJL092W, strain hpr5, stronger effect = lower value",0.665 (active)
same,normalized growth,"locus YJL095W, strain BCK1 (second series), stronger effect = lower value",0.22 (active)
same,normalized growth,"locus YJL095W, strain BCK1, stronger effect = lower value",0.0992 (active) and 0.647 (active)
same,normalized growth,"locus YJL115W, strain asf1, stronger effect = lower value",0.644 (active)
same,normalized growth,"locus YJL129C, strain trk1, stronger effect = lower value",0.33 (active)
same,normalized growth,"locus YJL134W, strain LCB3, stronger effect = lower value",0.309 (active)
same,normalized growth,"locus YJL154C, strain vps35, stronger effect = lower value",0.718 (active)
same,normalized growth,"locus YJL164C, strain tpk1, stronger effect = lower value",0.414 (active)
same,normalized growth,"locus YJL166W, strain qcr8, stronger effect = lower value",0.446 (active)
same,normalized growth,"locus YJL168C, strain set2, stronger effect = lower value",0.52 (active)
same,normalized growth,"locus YJL187C, strain SWE1 (second series), stronger effect = lower value",0.192 (active)
